# Measurements from PubChem BioAssay AID435019 (Southern Research Specialized Biocontainment Screening …, 2010).
# About 1,200 (52%) of roughly 2,300 compounds were called active. No rule for the calls is given here. The set was probably picked from earlier hits. The list shows a part of the results. Entries with a potency or affinity are not part of this list.
# Test: mammalian cell cytotoxicity, dose response, cytotoxicity control for M. tuberculosis inhibitor project (AID 435019);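 also: lower values mean fewer viable cells so more cytotoxicity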
# Conditions: cytotoxicity counter-screen; series mostly up to 40 µM
row,SMILES,outcome
1,CC1(C)CC(=O)C2=C(C1)OC(N)=C([N+](=O)[O-])C2c1ccc(C#N)s1 (stereo unspecified),inactive
2,Clc1ccc(CSc2ncn[nH]2)cc1,inactive
3,Nc1ccc(OCc2ccco2)cc1,inactive
4,CCCn1nc(C(=O)NNC(=O)c2ccc(C)c(C)c2)c2ccccc2c1=O,inactive
5,CCOC(=O)c1ccc(NC(=O)CSc2ccc(-c3cccnc3)nn2)cc1,inactive
6,CCOC(=O)c1ccc(NC(=O)CCc2nc(-c3ccc(Cl)cc3)no2)cc1,inactive
7,COc1cccc(/C=C/c2nc(C#N)c(NCC(C)C)o2)c1,inactive
8,O=C(CCc1c[nH]c2ccccc12)N1CCN(S(=O)(=O)c2ccccc2)CC1,inactive
9,CN(C)CCCN(C(=O)c1ccc([N+](=O)[O-])s1)c1nc2cc3c(cc2s1)OCCO3,inactive
10,Cc1ccc(-n2nnc3c(=O)oc4ccccc4c32)cc1,inactive
11,Oc1cccc(-c2nc3ccccc3s2)c1,inactive
12,Cc1nc2sccn2c(=O)c1CCN1CCC(=C(c2ccccc2)c2ccc(F)cc2)CC1,inactive
13,Nc1c(C(=O)NC2CCCCC2)nsc1C(=O)OCC(=O)NC1CCCCC1,inactive
14,O=c1[nH]c(=O)n(C2CCCO2)cc1F (stereo unspecified),inactive
15,NN/C(=C\[N+](=O)[O-])Nc1ccc(Cl)cc1,inactive
16,CSc1ccc(CNC(=O)C2Cc3cc(S(=O)(=O)N4CCCCC4)ccc3N2C(C)=O)cc1 (stereo unspecified),inactive
17,Cc1ccc(CN2CCN(/N=C/c3ccc(Cl)c([N+](=O)[O-])c3)CC2)cc1,inactive
18,CC(C)CS(=O)(=O)C1=NN2C(=N)/C(=C\c3ccc(OC(=O)c4ccco4)cc3)C(=O)N=C2S1,inactive
19,CCCOC(=O)c1ccc(-c2ccc(C=O)o2)cc1,inactive
20,O/N=C/c1cn(-c2ccc(Cl)cc2)nn1,inactive
21,COC(=O)CC(=O)N1CCN(c2ccc(Cl)c(Cl)c2)CC1,inactive
22,CSCCOC(=O)COc1ccc(/C=N/NC(=O)c2c(Cl)cnn2C)cc1,inactive
23,O=C1CCC(=O)N1CNc1ccc(Oc2ccccc2)cc1,inactive

row,SMILES,outcome
1,O/N=C/c1ccc2ccccc2c1,inactive
2,Nc1cc(C(=O)OCC(=O)NNC(=O)c2cccs2)ccc1Cl,inactive
3,CCCNc1nc(-c2cc(C(=O)Nc3ccccc3)on2)cc(C(C)C)n1,inactive
4,CO/N=C(\Cn1ncc(N2CCCC2)c(Cl)c1=O)c1ccc(Cl)cc1,inactive
5,O=C(COc1cc(O)c2c(=O)c3ccccc3oc2c1)OCc1ccccc1,inactive
6,C=CCC1(CC=C)CCCN1C(=O)c1cc(COc2ccc(-n3cncn3)cc2)on1,inactive
7,O=[N+]([O-])c1ccc(-c2csc(NN=C3CCCC3)n2)cc1,inactive
8,Cn1nc(C(F)(F)F)c2cc(NC(=O)OCC(C)(C)C)sc21,inactive
9,CCCCCCN=C1CC(C)(C)CC(=O)/C1=C(/O)CCC,inactive
10,S=C(NCCc1ccccc1)NN=C1CCCCCC1,inactive
11,Cc1occc1-c1nnc(SCC(=O)NCCc2ccccc2)o1,inactive
12,O=S(Cc1ccc(Br)cc1)Cc1nnc(SCc2ccc(Cl)cc2)n1-c1ccccc1 (stereo unspecified),inactive
13,O=C(COC(=O)c1cccs1)c1ccccc1,inactive
14,COC(OC)c1ccnc(-c2ccc(OC(=O)c3cccs3)cc2)n1,inactive
15,CCOC(=O)c1ccc(OC(=O)CCCCCN=C(N)N)cc1,inactive
16,CC1(C)CC(=O)c2c(O)cc(OCc3ccc(Br)cc3)cc2O1,inactive
17,CCOc1ccc(NC(=O)CCc2nnc3ccc(N4CCC(C)CC4)nn23)cc1,inactive
18,Cc1ccc(C(C)C)c(OCC(=O)OCc2c(C)noc2C)c1,inactive
19,Cc1ccc(Nc2nc(N)nc(CN3CCc4ccccc4C3)n2)cc1,inactive
20,Cc1ccccc1Nc1nc(N)nc(COC(=O)c2ccc([N+](=O)[O-])o2)n1,inactive
21,CCOC(=O)CN(C#N)c1nc(N(C)C)nc(N(C)C)n1,inactive
22,CN(C)N=Nc1nc[nH]c1C(N)=O,inactive
23,CCNc1nc(NCC)n2c(SC(C(=O)Nc3cc(C)ccc3C)c3ccccc3)nnc2n1 (stereo unspecified),inactive

row,SMILES,outcome
1,Cn1cc(/C=C2\C(=O)NC(=O)N(c3ccccc3)C2=O)c2ccccc21,inactive
2,CC(C)Cn1c(N2CCN(C(=O)/C=C/c3ccccc3)CC2)nc2ccccc21,inactive
3,CC(C)(Oc1ccc(Cl)cc1)C(=O)OCC(=O)N1CCN(c2ccccc2)CC1,inactive
4,CCN(CC)C(=O)Oc1ccc2c(=O)c(-c3ccc(OC)cc3)coc2c1,inactive
5,CN(C)C(=O)C1C2NC(=S)N(c3ccc(Cl)cc3)C1(C)Oc1ccc(Cl)cc12 (stereo unspecified),inactive
6,COc1cc(NC(=O)C/C(C)=N/NC(=O)c2ccccn2)c(OC)cc1Cl,inactive
7,O=c1oc2cc(O)ccc2c2ccccc12,inactive
8,Cc1ccc(-c2ccc(/C=N/c3ncn[nH]3)o2)cc1Cl,inactive
9,C=C(C)C1CC=C(C)/C(=N/NC(=O)CNc2ccc(OCC)cc2)C1 (stereo unspecified),inactive
10,CCCOC(=O)CSc1nc(N2CCOCC2)c2c(c1C#N)CC(C)(C)OC2,inactive
11,O=C(c1ccc(C#Cc2ccccc2)o1)N1CCN(c2ccccn2)CC1,inactive
12,O=C(Oc1ccc(-c2cn3c(n2)SCC3)cc1)c1ccccc1,inactive
13,CC(=Nc1ccc(C)c(C)c1)C1=C(O)CSC1=O,inactive
14,Oc1ccccc1C=NC1=NN(c2cccc(C(F)(F)F)c2)CC1,inactive
15,O=C(O)c1ccccc1C(=O)NNc1ccc(Cl)cc1Cl,inactive
16,Cc1nn(C(C)(C)C)c(NC(=O)c2ccc(Cl)cc2Cl)c1Br,inactive
17,O=C(C[n+]1cc(-c2ccc(Cl)cc2)n2c1CCC2)Nc1nc(-c2ccccc2)cs1,inactive
18,COc1ccc(N=c2ssnc2Cl)cc1,inactive
19,O=C(CSc1cccc[n+]1[O-])c1cccs1,inactive
20,CCN(CC)CCN(C(=O)c1ccc(S(=O)(=O)N2CCCC2)cc1)c1nc2cc(C)cc(C)c2s1,inactive
21,O=C(OCC(=O)N1CCCc2ccccc21)c1ccc(S(=O)(=O)C(F)F)cc1,inactive
22,COc1cc(C(=O)N/N=C/c2cc([N+](=O)[O-])cs2)cc(OC)c1OC,inactive
23,Cc1ccc(CN2CCN(Cc3ccc(-n4cccn4)cc3C)CC2CCO)cc1 (stereo unspecified),inactive

row,SMILES,outcome
1,COc1ccc(N=C/C=C2/C=C(c3ccccc3)OC(C)(C)O2)cc1,inactive
2,N#CC(C#N)=C(N)CSc1cccc[n+]1[O-],inactive
3,CCOc1ccc(-c2nn3c(-c4ccccc4)nnc3s2)cc1,inactive
4,CCOc1ccc(N=C(NC#N)SCC(=O)NC2CC2)cc1,inactive
5,COc1ccc(Cc2nnc(SCC(=O)N(c3ccccc3)C(C)C)n(N)c2=O)cc1,inactive
6,CC(C)Oc1ccc(NC(=O)Oc2ccccc2)cc1,inactive
7,CC(c1nc2ccccc2c(=O)[nH]1)N(C)CCOc1ccc(Cl)cc1 (stereo unspecified),inactive
8,CCOC(=O)C1CCN(C(=O)c2ccc3c(c2)NC(=O)/C(=C/c2ccccc2)S3)CC1,inactive
9,CN(C)c1ccc(CNc2nc(-c3ccccc3)nn2S(C)(=O)=O)cc1,inactive
10,Nc1ccc(N=Nc2ccccc2)c(N)n1,inactive
11,C#CCOC(=O)/C(=C/c1ccc(F)cc1)NC(C)=O,inactive
12,COc1ccc(-n2c(-c3ccc(Cl)cc3)c[n+]3c2CCc2ccccc2-3)cc1,inactive
13,Cc1ccc(C(=O)C[n+]2cc(-c3ccc(C)cc3)n3c2CCCCC3)cc1,inactive
14,O=C(CN1CCN(Cc2ccc(Cl)cc2)CC1)N/N=C/C=C/c1ccccc1[N+](=O)[O-],inactive
15,O=S(=O)(Nc1ccc2[nH]ncc2c1)c1ccccc1Cl,inactive
16,CC(C)(C)C1CCc2nc(NC(=O)Cc3cn4ccsc4n3)sc2C1 (stereo unspecified),inactive
17,COC(=O)[C@H](CCSC)NC(=O)N1CCN(c2cccc(C(F)(F)F)c2)CC1,inactive
18,O=C(NNC1CC(=O)N(c2ccc(Br)cc2)C1=O)c1ccccn1 (stereo unspecified),inactive
19,Cc1cc2c(cc1C)/C(=N/NC(=O)c1ccccn1)CCC2,inactive
20,Cc1nn(-c2ccccc2)c(Cl)c1C(=O)Nc1nnc(C2CCCCC2)s1,inactive
21,Cc1nn(-c2ccccc2)c(Cl)c1/C=C/C(=O)c1ccccc1,inactive
22,Cc1cccc(C)c1OCCCCc1c(C)n[nH]c1C,inactive
23,COC(=O)CCc1sc(Nc2ccc(Br)cc2)nc1-c1ccc(OC)cc1,inactive

row,SMILES,outcome
1,COC(=O)c1cc(-c2cccc(OC)c2)on1,inactive
2,COc1cccc(NC(=O)CNC(=O)Cn2cnc3sc4c(c3c2=O)CCCC4)c1,inactive
3,Cn1/c(=N/NC(=O)c2cccc(OC(F)F)c2)sc2ccccc21,inactive
4,CCNC(=S)NN=C1c2ccccc2-c2ccccc21,inactive
5,CC(OC(=O)COc1ccc(Nc2ccccc2)cc1)C(=O)N(C)c1ccccc1 (stereo unspecified),inactive
6,C[n+]1c(-c2ccccc2)cc(CCCCc2cc(-c3ccccc3)[n+](C)c(-c3ccccc3)c2)cc1-c1ccccc1,inactive
7,CC1CC(C)CN(C(=O)C2CCC(CNc3c(N4CCCCC4)c(=O)c3=O)CC2)C1 (stereo unspecified),inactive
8,CCC(C)c1ccc2oc(-c3ccc(NC(=O)c4ncn[nH]4)cc3)nc2c1 (stereo unspecified),inactive
9,CCOC(=O)COc1cc([N+](=O)[O-])cc2cccnc12,inactive
10,CC(/C=C/C=C/c1ccccc1)=N\NC(=O)c1cccnc1,inactive
11,CCC1CSC(Nc2ccc(C(=O)/C=C/c3cccc(C)c3)cc2)=N1 (stereo unspecified),inactive
12,O=C(c1ccccc1)c1c[nH]c(C(=O)NNc2ccccc2)c1,inactive
13,COc1ccc(Cc2nc3ccc(C(=O)NCCCSC)cc3o2)cc1OC,inactive
14,Cc1ncc(C23CC4CC(CC(C4)C2)C3)[nH]1,inactive
15,COc1cc(/C=C2\C(=O)NN(c3ccc(C)cc3)C2=O)cc([N+](=O)[O-])c1O,inactive
16,CC(C)(C)NC(=O)COC(=O)c1cc(Br)ccc1Cl,inactive
17,Cc1nonc1OCCNCCNc1ccc([N+](=O)[O-])c2cccnc12,inactive
18,O=C1C(Br)=Cc2cccc3cccc1c23,inactive
19,C=C[C@]1(C)C[C@@H](OC(=O)CSCCN(CC)CC)[C@]2(C)C(C)CC[C@]3(CCC(=O)[C@H]32)[C@@H](C)[C@@H]1O (stereo partly specified),inactive
